According to PubChem BioAssay AID504334 (NMMLSC, 2011):
Activity calls are given as the source filed them.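 The calls were made as follows: active = response relative to DMSO over 150%; inconclusive = yeast strain with under 70 recorded events; inactive = the rest.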

Test: AGP1-GFP expression modulators, hit retest, confirmation, cell-based, flow cytometry, S. cerevisiae, cherry pick set 3 (AID 504334);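 also: median GFP fluorescence per well by flow cytometry over the all cells gate; ratio of sample to mean DMSO control signal so DMSO = 100% not 0%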
Conditions: S. cerevisiae AGP1-GFP strain, 3 h, at 10 µM, stronger effect = higher value

| SMILES | percent response vs DMSO |
| --- | --- |
| COc1ccccc1Nc1nc(NCCC(C)C)nc(N)c1[N+](=O)[O-] | 104% (inactive) |
| Oc1c(I)cc(Cl)c2cccnc12 | 100% (inactive) |
| Cc1cc(C)c2ccc(N)nc2c1O | 101% (inactive) |
| COc1ccc(Nc2nc(NN)nc(C)c2[N+](=O)[O-])cc1 | 94.1% (inactive) |
| Cn1cccc1C(=O)Nc1nc(-c2ccccn2)cs1 | 99.1% (inactive) |
| COc1ccc(OC)c(Nc2nc(NCCC(C)C)nc(N)c2[N+](=O)[O-])c1 | 98.4% (inactive) |
| O=C1c2ccccc2C(=O)c2c1cccc2N(CCO)CCO | 98.8% (inactive) |
| CC(=O)Nc1ccc(-c2nc3cc(Cl)ccc3o2)cc1 | 96.1% (inactive) |
| Nc1c(O)ccc2c1C(=O)c1ccccc1C2=O | 110% (inactive) |
| CNc1nc(N)c([N+](=O)[O-])c(Nc2ccccc2OC)n1 | 89.8% (inactive) |
| O=C(Nc1ccccc1)O/N=C1\CCCCC1c1ccc([N+](=O)[O-])cc1[N+](=O)[O-] (configuration not stated) | 102% (inactive) |
| COc1ccccc1Nc1nc(NCC(C)C)nc(N)c1[N+](=O)[O-] | 101% (inactive) |
| CSc1nc(Nc2ccc(Cl)cc2)c(C#N)c(=O)[nH]1 | 98.4% (inactive) |
| CSc1nc(S(C)(=O)=O)nc2[nH]c(=O)[nH]c12 | 103% (inactive) |
| CCOC(=O)CS(=O)(=O)c1nc(-c2ccccc2)cc(C(F)(F)F)n1 | 122% (inactive) |
| CC1=CN2C(=N)/C(=C/c3ccc([N+](=O)[O-])o3)C(=O)N=C2S1 | 569% (active) |
| CC(=O)Nn1cnc2c(c1=O)C1(CCCCC1)Cc1ccccc1-2 | 104% (inactive) |
